The results in this text go back to PubChem BioAssay AID1259343 (VanderVen Lab, College of Veterinary Medicine, Cornell …, 2017).

The whole screen tested about 6,200 compounds, of which about 2,900 (47%) were called active. The set was probably picked from earlier hits. The list shows a part of the results. Values without a mark were called inactive. No stated cut-off is given here; in the data, active means inhibition above about 50%; inactive means the rest.

The nature of the test: Mycobacterium tuberculosis growth inhibition, primary screen (AID 1259343). The following applies: inhibition: at 10 µM, active compounds read high; outcome: 10 uM.
Take `CC1NC(=S)N(CCc2nc(C(C)(C)C)cs2)C1=O` (stereo not drawn): the inhibition (in general, the drop in the measured response relative to a control, in per cent) is 12.2%.
In the case of `Cc1nnc2n1N=CC=C(c1ccccc1)S2` it was 54.6% (active); in that of `CC(C)c1ccc(Nc2nccc3c2ncn3Cc2ccccc2)cc1`, 73% (active); in that of `c1ccc(C2=NN3C(C2)c2ccccc2OC32CCCC2)cc1` (stereo not drawn), 32%.
For `C=CCc1ccc(OCCOc2ccc(F)cc2)c(OC)c1` the value was -4.29%.
In the case of `C=CCN=c1scc(-c2ccccc2F)n1N=Cc1ccc2c(c1)OCCO2` it was 9.72%; in that of `CCN(CC)CCN1CCN(c2ccnc3c(-c4cc(C(F)(F)F)cc(C(F)(F)F)c4)cnn23)CC1`, 37.6%.
As for `CSc1nc(N2CCCC2)c2cnn(CCNC(=O)c3cccs3)c2n1`, the inhibition was 9.6%.
Regarding `Cc1nc(-n2nc(C3CC3)cc2NC(=O)c2ccccc2Cl)[nH]c(=O)c1C`, the inhibition was 80.4% (active).
In the case of `Clc1ccc2nc(SCc3nnc(C4CCC4)o3)[nH]c2c1` it was 16.7%; in that of `Cc1cc(NC(=O)C(C)Oc2ccc3c(=O)c(-c4ccccc4)c(C)oc3c2)no1` (stereo not drawn), 70.1% (active); in that of `O=C(O)c1cccc2cccc(-c3cccc4cccc(C(=O)O)c34)c12`, 37%.
For the compound `Cc1nc(-n2nc(-c3cccs3)cc2NC(=O)c2ccc(F)cc2)[nH]c(=O)c1C`, the inhibition is 99.3% (active).
In the case of `CCOC(=O)NC(n1ccnc1)C(F)(F)C(F)(F)C(F)(F)C(F)F` (stereo not drawn), the inhibition was 15.8%.
As for `N#CC1=C(N)SC(N)=C(C#N)C1c1ccc(-c2ccccc2)cc1`, the inhibition was 14.3%.
In the case of `CC(=NCCCn1ccnc1)c1c(-c2ccccc2)[nH]n(-c2nc3ccccc3s2)c1=O` it was 52.5% (active).
For `Cc1cccc(-c2ccc(CNC(=O)c3ccc(=O)n(C)n3)cc2)c1` the value was 55.3% (active).
For `COCCN=c1scc(-c2ccco2)n1N=Cc1cc(Br)c(O)c(OC)c1` the value was 15.7%; for `CCOC(=O)CC(=O)CSc1nc(-c2cccc(C)c2)ns1`, 82.2% (active).
Take `CCCCCCCC(C)=NNc1nc2ccccc2s1`: the inhibition entry was “inactive”.
For `O=C(NCc1ccco1)C1Cc2cc(Cl)ccc2O1` (stereo not drawn) the value was 22%; for `COc1ccc(-c2cnoc2-c2ccc(OC)cc2O)cc1`, -32.9%.
For `CCc1cn[nH]c1C1CCN(c2noc(-c3ccccc3)n2)CC1` the value was 20.9%; for `Fc1ccccc1-c1noc2nc(OCc3ccccn3)ccc12`, 90.2% (active); for `Fc1ccc(Cl)cc1Oc1ccc2c(C3CC3)noc2n1`, 61.4% (active).
Regarding `Fc1cccc(-c2nc3c(NCc4ccccc4)nccc3[nH]2)c1`, the inhibition was 58.3% (active).
In the case of `Clc1ccc(-c2noc(CN3CCN(c4ncnc5ccccc45)CC3)n2)cc1` it was 71.1% (active); in that of `CCc1ccc(Nc2ncnc3c2nnn3C)cc1`, 69.2% (active).
